Screening data deposited in PubChem BioAssay by The Scripps Research Institute Molecular Screening Center.
DAX1 inh-1: DAX1 (NR0B1) inhibitors on StAR promoter, primary screen, cell-based, luminescence, SF-1 (NR5A1), full-length DAX-1 | AID 652010, 2013 | HEK293T StAR-luciferase reporter, SF-1/DAX-1 repression relief | inhibition, % at 6.8 µM | 1.1% of 370,000 active;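 active means inhibition above the mean over all tested compounds plus 3 SD, cut at about 3.6% in these data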;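 further: 0% = DAX-1 cells with DMSO and 100% = cells lacking DAX-1 with DMSO; higher inhibition means more luminescence from relief of DAX-1 repression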
DAX1 inh-2: DAX1 (NR0B1) inhibitors, primary screen, cell-based, HEK293, Gal4-DAX1, luciferase luminescence. Nuclear receptor subfamily 0 group B member 1 (Homo sapiens), P51843. HEK293 Gal4-DAX1 luciferase reporter. inhibition, % at 6.75 µM. 0.99% of 340,000 active;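 active means inhibition above the mean over all tested compounds plus 3 SD, cut at about 4.2% in these data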;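 further: 0% = DAX1-transfected cells with DMSO and 100% = empty-vector control cells with DMSO; inhibition shows as a rise in luminescence from relieved DAX1 repression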
Target sequence (P51843 207-470 limits assumed): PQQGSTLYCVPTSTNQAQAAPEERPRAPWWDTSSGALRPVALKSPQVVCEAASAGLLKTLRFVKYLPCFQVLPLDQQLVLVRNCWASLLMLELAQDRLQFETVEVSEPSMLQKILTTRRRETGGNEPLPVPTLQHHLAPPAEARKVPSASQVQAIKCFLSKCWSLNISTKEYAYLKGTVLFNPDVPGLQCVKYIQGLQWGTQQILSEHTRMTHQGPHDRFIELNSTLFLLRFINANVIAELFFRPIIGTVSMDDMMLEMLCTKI
ssDAF12 agonist: S. stercoralis DAF-12 nuclear receptor activators, primary screen, cell-based, luminescence, HEK293, GRIP1 co-expression, lit1-tk-luc. Nuclear hormone receptor DAF-12 (Strongyloides stercoralis). activation, % at 6.8 µM. HEK293 ssDAF-12/GRIP1 lit1-tk-luc reporter; % of 3 µM dafachronic acid response. AID 652126, 2013. 1% of 370,000 active;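 active means activation above the mean over all tested compounds plus 3 SD, cut at about 0.9% in these data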;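 further: 0% = DMSO-only wells and 100% = 3 µM delta7-dafachronic acid wells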
hgDAF12 agonist: H. glycines DAF-12 receptor agonists, primary screen, cell-based, luminescence, HEK293, GAL4 fusion, UAS-luciferase | HEK293 GAL4-hgDAF12 UAS-luciferase reporter, agonist luminescence; normalized to butyrate control | activation, % at 6.8 µM | 1.8% of 370,000 active | AID 687014, 2013;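 active means activation above a cutoff set at the mean of all screened compounds plus 3 SD, cut at about 10% in these data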;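 further: 0% = DMSO wells and 100% = sodium butyrate wells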
SMARCA2 activ: SMARCA2 (BRM) function activators, primary screen, cell-based, luminescence, high throughput; MG213 cells, MMTV-luciferase reporter, dexamethasone, overnight; activation, % at 9.1 µM; 1% of 370,000 active; in the data active means activation above about 7.8%;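 further: 0% = vehicle wells and 100% = reference activator wells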
hcDAF12 agonist: H. contortus DAF-12 nuclear receptor activators, primary screen, cell-based, luminescence, HEK293, lit1-tk-luc reporter; HEK293 hcDAF-12 lit1-tk-luc reporter; 0% DMSO, 100% Δ7-dafachronic acid; activation, % at 6.8 µM; 1.4% of 370,000 active; AID 652067, 2013;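 active means activation above the mean of all tested compounds plus 3 SD, cut at about 5.5% in these data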;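 further: 100% = response to 3 µM Δ7-dafachronic acid high control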
SMARCA2 conf: SMARCA2 (BRM) function activators, confirmation, cell-based, luminescence, triplicate; shares compounds with SMARCA2 activ; MG213 cells, MMTV-luciferase with dexamethasone, overnight; MG213 cells expressing E1A, Rb sequestered; DMSO wells 0%, reference activator 100%; activation, % at 9.1 µM; 30% of 3,500 active;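 active means activation above its plate's cutoff, the mean activation of tested wells plus 3 SD, cut at about 7.9% in these data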
GAL4-VP16 Luc: GAL4-VP16 luciferase reporter activation, counter-screen for SMARCA2 (BRM) activator project, cell-based, pG5luc, luminescence, high throughput. shares compounds with SMARCA2 activ. HEK293 GAL4-VP16 pG5luc reporter; scaled: DMSO wells 0%, SAHA wells 100%. activation, % at 9.1 µM. 41% of 3,500 active. AID 686939, 2013;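 active means activation above the solvent-only control well mean plus 3 SD, averaged across control plates, cut at about 5.2% in these data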
Active calls of the source: *; / = no result given. Sampled rows, rich in hits. Any-hit rate of the full collection: about 4.8%.

SMILES	DAX1 inh-1	DAX1 inh-2	ssDAF12 agonist	hgDAF12 agonist	SMARCA2 activ	hcDAF12 agonist	SMARCA2 conf	GAL4-VP16 Luc
O=C(Nc1cc2nn(-c3ccccc3)nc2cc1Cl)c1ccco1	-0.3	1.9	0.2	2.8	8.8*	3.2	21.0*	11.0*
O=C(CSc1cccc[n+]1[O-])Nc1ccccc1Oc1ccccc1	0.6	-0.8	-0.9	-2.6	8.4*	-2.1	10.2*	1.8
O=C(NCCCN1CCN(c2ccc(F)cc2)CC1)NCc1ccccc1	-0.2	/	-0.6	-3.3	-5.3	2.2	/	/
Cc1cc(C)c(C(=O)COc2cccnc2[N+](=O)[O-])cc1C	0.3	-0.1	-0.8	-3.7	1.4	-1.3	/	/
CC(=O)c1ccc2noc(-c3ccc(Cl)cc3)c2c1	-0.2	-0.5	-1.2	0.0	-2.1	1.7	/	/
Clc1ccc(CO/N=C2\CCCc3nonc32)cc1	-0.3	-1.9	-1.0	0.7	12.9*	3.4	8.1*	4.0
Cc1cc(NC(=O)CN(C)CCOc2ccccc2)ccc1Br	-0.6	-0.9	-1.7	2.9	8.4*	1.3	0.1	2.2
O=C(Nc1cccc(-c2ccc(N3CCOCC3)nn2)c1)c1ccc(Cl)cc1	2.6	0.2	-1.1	4.4	2.1	-0.2	/	/
Cc1csc(=O)n1CC(=O)Nc1ccc(C(C)C)cc1	3.3	0.8	-0.7	9.0	8.0*	2.0	-1.3	5.4*
COc1cc(C(=O)NCCC(=O)NC2CCCCCCC2)cc(OC)c1OC	0.0	0.6	-1.3	-2.4	-1.0	-1.9	/	/
CC(=O)c1sc(-c2ccccc2)cc1N	0.3	/	-1.6	0.4	5.2	-0.7	/	/
N#Cc1c(NCCN)nc(-c2ccco2)c2c1CCCC2	-1.1	-0.5	-1.0	1.2	9.7*	-0.4	30.7*	-0.4
C[C@H]1CCCN1c1ccc2c(c1)OCCCN(C1CC1)S2(=O)=O	-1.2	/	-1.3	0.1	-1.4	-1.3	/	/
COc1ccc(C2CC(=O)C(c3ccc([N+](=O)[O-])cc3)=CN2Cc2ccccc2)cc1 (configuration not stated)	-2.6	/	-1.4	-1.9	-4.7	-1.7	/	/
CCC(N=c1cc(-c2ccc(OC)c(OC)c2)oc2ccc(C)cc12)C(=O)O (configuration not stated)	0.2	0.8	-1.2	0.9	0.8	-3.3	/	/
CCN(CC)CCn1c(=N)n(CC(O)COc2cccc(C)c2)c2ccccc21 (configuration not stated)	0.8	/	-1.3	1.6	8.3*	-0.1	5.5	0.9
CC1(C)C=Cc2c(ccc3c2OC[C@H](c2ccc(O)cc2O)C3)O1	-0.2	2.0	-0.6	3.2	4.6	0.9	/	/
O=c1[nH]n(-c2ccccc2)c(=O)c(Cl)c1Cl	/	-0.1	/	/	/	/	/	/
Cc1ccc(C(=O)NNC(=O)Cc2cccs2)cc1	0.9	-0.4	0.7	2.4	9.1*	4.0	2.5	1.7
CCOc1cc(/C=N/NC(=O)c2ccncc2)ccc1OC(=O)c1ccccc1	-1.1	0.7	-0.8	2.9	-4.3	-0.6	/	/
O=S(=O)(N/N=C\C=C\c1ccccc1)c1ccc(Br)cc1	0.8	0.7	-0.8	-0.2	-0.6	-0.5	/	/
COc1ccc2sc3cccc(NCCN(C)C)c3c(=O)c2c1	1.7	/	-0.8	5.1	29.3*	0.9	40.2*	3.5
N=c1n(CCN2CCCC2)c2ccccc2n1CC(O)c1ccc(Cl)c(Cl)c1 (configuration not stated)	0.9	1.8	-1.4	-1.7	14.1*	0.7	-10.4	1.8
O=c1[nH]c(CN2CCN(S(=O)(=O)c3ccccc3C(F)(F)F)CC2)nc2sc3c(c12)CCCC3	0.7	-1.0	-0.6	-2.5	11.6*	1.1	-2.5	-0.1
COc1ccc(-c2nc(C#N)c(NCC3CCCO3)o2)cc1 (configuration not stated)	1.0	0.4	-1.3	0.6	10.0*	0.3	9.7*	3.5
SMILES	DAX1 inh-1	DAX1 inh-2	ssDAF12 agonist	hgDAF12 agonist	SMARCA2 activ	hcDAF12 agonist	SMARCA2 conf	GAL4-VP16 Luc
CCOc1ccc(S(=O)(=O)N2CCC(C(=O)NCc3ccccc3CN3CCCC3)CC2)cc1	1.3	0.1	-1.0	1.9	11.9*	-0.3	-2.4	0.9
Cc1ccc(Cn2ccnc2C(=O)Nc2ccccc2)cc1	0.7	1.1	0.5	7.4	9.3*	3.0	6.5	2.9
CC(=O)NC(C)C(=O)N1CCCC1C(=O)N1CCCC1C(=O)NC(C)C(=O)NC1C(=O)NC(CC(C)C)C(=O)NC2CCCCNC(=O)CCC(C(=O)NC(Cc3ccc(O)cc3)C(=O)O)NC(=O)C3CCC(=O)OCC(NC(=O)C4CCCN4C(=O)C(Cc4c[nH]c5ccccc45)NC2=O)C(=O)NC(CC(=O)OC1C)C(=O)NC(Cc1c[nH]c2ccccc12)C(=O)N3 (configuration not stated)	0.2	/	-0.1	-1.5	-3.0	-1.4	/	/
COc1ccc(-c2n[nH]c(C)c2-c2ccc(Cl)cc2)c(O)c1	-0.7	0.0	-1.4	-1.6	-0.6	-3.3	/	/
CNc1nnc(-c2cc3ccccc3oc2=O)s1	2.5	0.5	-0.8	6.5	8.3*	1.1	12.6*	14.3*
Cc1cccc(NC(=O)Nc2cccc(C)n2)n1	-0.1	1.1	-0.7	3.2	0.9	-1.1	/	/
CN(C)/C=C(/C(=O)c1ccccc1Cl)S(=O)(=O)c1ccccc1	1.8	2.9	-1.0	-2.1	-0.6	-1.2	/	/
CC1=C[C@@H]2[C@H]3C(=O)N(Cc4ccccc4)C(=O)[C@H]3[C@@H]1[C@@H]1O[C@@]3(C(=O)N(C)c4ccccc43)C3=C(CCCC3=O)N21	2.2	/	-0.7	1.1	5.3	-1.2	/	/
N#C/C(=C\c1c[nH]c2ccccc12)C(=O)NC1CC1	1.8	3.5	-0.1	9.2	10.5*	2.0	11.3*	10.9*
COc1ccc(OCCSc2nc(N)cc(N)n2)cc1	2.6	0.4	-0.6	3.2	11.2*	0.5	8.6*	8.5*
CCCCOCCCNC(=O)C[C@H]1C[C@@]2(C(=O)OC)C(=C[C@H](C(C)(C)C)O[C@@H]2C)N(Cc2ccc(Cl)cc2Cl)C1=O	0.2	/	-0.6	-1.1	-1.8	-3.5	/	/
C[C@@H](CO)N(Cc1cn(Cc2ccccc2)nn1)S(=O)(=O)c1ccc(F)cc1Br	0.3	/	-0.7	-0.8	-5.4	-1.7	/	/
O=C(Nc1ccc(N2CCOCC2)cc1)c1ccc([N+](=O)[O-])o1	-0.6	1.4	0.6	8.0	14.5*	2.2	18.1*	7.3*
